The values below come from PubChem BioAssay AID651551 (Sanford-Burnham Center for Chemical Genomics, 2012).

This assay is described as follows: GAPDH versus PEG-3 reporter suppression – cell-based, luminescence, counter-screen for PEG-3 promoter inhibitor project, SAR follow-up (AID 651551). Conditions: HeLa PEG-Prom / GAPDH luciferase reporter, 6 or 24 h, run 1, 24 h; at 99 µM (top of the series). (The purpose of a counterscreen is to sort out artefacts and off-target activity.)
The compound `Cc1nc(NC(=O)c2ccccc2)sc1-c1csc(Nc2ccccc2Cl)n1` had an inhibition % (higher = more inhibition) of 22.6%.
To `CCn1nc(C(=O)Nc2nc(-c3ccccn3)cs2)c2ccccc2c1=O` belongs 32.8%; to `COc1ccc(-n2nc(C(=O)NCC(=O)Nc3cccc(OC)c3)c3ccccc3c2=O)cc1`, 28.1%.
To `Cc1cc(NC(=O)c2ccccc2C(F)(F)F)n(-c2nc3ccccc3[nH]2)n1` belongs 97.3%; to `Cc1nc(NC(=O)c2ccccc2)sc1-c1csc(Nc2ccccc2)n1`, 92%.
`Cc1cc(NC(=O)c2ccccc2)n(-c2nc3ccccc3n2C)n1` yielded an inhibition % (higher = more inhibition) of 6.34%.
To `COCCCNC(=O)c1ccc(Cn2c(=O)c3ccccc3n(Cc3ccccc3C#N)c2=O)cc1` belongs 73.3%; to `O=C(Nc1nc2ccccc2s1)c1nn(-c2ccccc2)c(=O)c2ccccc12`, 40.7%.
Compound `COc1ccccc1Nc1nc(-c2sc(NC(=O)c3ccco3)nc2C)cs1` came in with an inhibition % (higher = more inhibition) of 68.4%.
As to `O=C(Nc1nc(-c2ccccc2)cs1)c1nn(-c2ccccc2)c(=O)c2ccccc12`, the inhibition % (higher = more inhibition) came to 23.5%.
The compound `CCCn1nc(C(=O)Nc2nc(-c3ccncc3)cs2)c2ccccc2c1=O` came in with an inhibition % (higher = more inhibition) of 88.9%.
In turn, `Cc1nc(NC(=O)c2ccccc2)sc1-c1csc(Nc2cccc(Cl)c2C)n1` returned an inhibition % (higher = more inhibition) of 43.1%.
In turn, `CCn1cc(C(=O)NCc2ccco2)c(=O)c2cc(S(=O)(=O)N3CCCC3)ccc21` had an inhibition % (higher = more inhibition) of 56.3%.
Consider `O=C(Nc1nccs1)c1nn(-c2ccccc2)c(=O)c2ccccc12`, for which the inhibition % (higher = more inhibition) is 38.3%.
`Cc1cc(NC(=O)c2ccccc2C)n(-c2nc3ccccc3[nH]2)n1` showed an inhibition % (higher = more inhibition) of 57.6%.
With `COc1ccc(-n2nc(C(=O)NCC(=O)Nc3ccc(OC)c(OC)c3)c3ccccc3c2=O)cc1`, the inhibition % (higher = more inhibition) is 84.2%.
Compound `COc1ccc(-n2nc(C(=O)NCC(=O)Nc3cc(OC)c(OC)c(OC)c3)c3ccccc3c2=O)cc1OC` showed an inhibition % (higher = more inhibition) of 69.6%.
Consider `Cc1cc(NC(=O)c2ccccc2)n(-c2nc3ccccc3[nH]2)n1`, for which the inhibition % (higher = more inhibition) came to 14.1%.
`COc1ccc(Cl)cc1Nc1nc(-c2sc(NC(=O)c3ccccc3)nc2C)cs1` displayed an inhibition % (higher = more inhibition) of 74.9%.
`CCCn1nc(C(=O)Nc2nc3ccccc3s2)c2ccccc2c1=O` came in with an inhibition % (higher = more inhibition) of 37.5%.
In turn, `Cc1ccc(Cl)cc1Nc1nc(-c2sc(NC(=O)c3ccco3)nc2C)cs1` showed an inhibition % (higher = more inhibition) of 78%.
`CCCn1nc(C(=O)Nc2nc(-c3ccccn3)cs2)c2ccccc2c1=O` came in with an inhibition % (higher = more inhibition) of 73.2%.
In turn, `Cc1cc(NC(=O)c2cccc(C)c2C)n(-c2nc3ccccc3[nH]2)n1` yielded an inhibition % (higher = more inhibition) of 27.5%.
